According to ChEMBL document CHEMBL3988442, “University of Dundee, Small-Polar-MMV Screening Library” (2021):
The campaign covered roughly 48,000 compounds. About 13,000 (27%) showed an effect of 50% or more. The list shows a part of the results.

System: Wolbachia pipientis
Experiment: Anti-Wolbachia Cell-Based Screen
Type: functional
Set-up: scale not given: in the data most compounds retested in dose-response had high values
Details: 5 µM

SMILES	Percent Effect [%]
Cc1ccc(-c2noc(CN3CCOC(Cn4cncn4)C3)n2)cc1 (centres undefined)	-2.106
CC(C)(C)C(=O)NCCn1ccc(-c2ccccn2)n1	67.15
Cc1cnc(CN2CCOC(Cn3nc(C)nc3C)C2)cn1 (centres undefined)	1.014
CN(Cc1cccs1)C1CCC[C@@H]2CN(C(=O)c3cnccn3)C[C@H]12.O=C(O)C(F)(F)F (some centres undefined)	14.26
Cn1ncc2c1CCCC2NCc1cccnc1 (centres undefined)	87.53
O=C(Cn1ncc(N2CCNCC2)cc1=O)NCCc1ccc(F)cc1	-10.43
Cc1noc([C@H]2C[C@@H]3CCN(CC4CCOCC4)C[C@H]3O2)n1.O=C(O)C(F)(F)F	8.046
O=C(C1CCCC1)N1CCC(c2n[nH]c3nccnc23)CC1	136.1
CCc1ncc2c(n1)CN(Cc1nc(-c3ccco3)oc1C)CC2	106.4
Cc1nc(NC(=O)N2CCCC(N(C)C)C2)nn1C (centres undefined)	-14.3
O=C(NCC1CCC2(CC1)OCCO2)c1cccc(-n2cccn2)c1	116.2
CC(C)(C)c1nnc(CN2CCN(CC(O)c3ccccc3)CC2)o1 (centres undefined)	-4.717
CNC(=O)[C@H]1C[C@@H]2CN(S(=O)(=O)c3ccc(OC)cc3)C[C@@H]2N1C.O=C(O)C(F)(F)F	-8.898
CCn1cc2c(n1)C(COCC1CC1)CN(C(=O)c1cnoc1C)C2 (centres undefined)	-6.391
COc1ccccc1Nc1nc2c(s1)C(=O)CN(C(=O)CC(C)C)C2	106.8
Cc1nc(CSCCC(=O)NCc2cccnc2N(C)C)cs1	-3.36
Cc1nc(C)n(CC2CN(c3ncccc3C#N)CCO2)n1 (centres undefined)	109.9
CC(C)C(=O)N1CCN(C(=O)c2cc(Cl)no2)[C@H]2CS(=O)(=O)C[C@H]21	-5.437
Cc1ncc2c(n1)CN(CC(=O)Nc1nnc(C)s1)CC2	120.8
CCC(C)(C)NC(=O)c1ccc(NC(=O)NCc2cc(C)on2)cc1	-5.404
Cc1nn(C)c(Cl)c1C1CCCN1C(=O)c1ccc2c(c1)COC2 (centres undefined)	103.2
CCCn1nccc1C(=O)N1CCN(C2CCc3ccccc3C2)CC1 (centres undefined)	-8.816
c1cc(CNCC2Cn3nncc3CO2)cs1 (centres undefined)	14.09
CN(C)c1ncc(-c2ccc(C(N)=O)cc2)c(C2CCNC2)n1.Cl (centres undefined)	101.4
NC(=O)[C@@H]1CN2CCN(C(=O)C3CC3)C[C@@H]2[C@H]1c1ccccc1	100.9

SMILES	Percent Effect [%]
O=C(NCCCF)Nc1ccc2nc(N3CCOCC3)oc2c1	0.7918
CCOc1ncccc1NC(=O)N1CCc2ccccc2C1	-0.7073
CCOc1c(Br)cc(/C=C/c2ncc(C(=O)O)s2)cc1OC	109.6
COc1ccc(CC(C)(O)CNC(=O)Cc2cccs2)cc1 (centres undefined)	5.181
Cc1csc(CNC(=O)NC2CCN(c3ncccn3)CC2)n1	3.023
CC(C(=O)N1CCc2sccc2C1)N1CCC(N2CCCC2)CC1 (centres undefined)	-24.52
Cn1cnn(CC(=O)NCc2ccccc2F)c1=O	-8.996
O=S1(=O)NC(c2ccnc(N3CCCC3)n2)=Nc2ccccc21	149.4
COC(=O)N1CCCC(NC(=O)NCc2ccc(C)nc2)C1 (centres undefined)	12.17
CCc1ncc(CN(C)C(=O)Nc2cccnc2N2CCCC2)s1	10.11
CC(C)(C)n1ncc2c(=O)[nH]c(N3CCC4(CCCCC4)C3)nc21	-1.553
CCc1cnc(CNC(=O)NC2CC(C)(C)OC2(C)C)s1 (centres undefined)	0.9333
C=C(C)CNc1nc(CS(=O)(=O)c2ccccc2)cs1	-10.96
COCCCn1ccc(NC(=O)NCCc2cccnc2)n1	-2.122
Cc1oc(C)c(C(=O)NCc2cccc(C(N)=O)c2)c1C	95.24
CCc1noc(CNc2cccc(C(=O)N3CCSCC3)c2)n1	10.06
COc1ccccc1C(=O)N1CCCC1c1ncc2c(n1)CCNC2.Cl (centres undefined)	126.5
CC(=O)c1ccc(C(=O)N2C[C@@H](CN3CCCC3)[C@@H](CO)C2)cc1	-35.7
Cc1ccc(CNC(C)c2ccc3[nH]c(=O)[nH]c3c2)s1 (centres undefined)	0.5584
Nc1cc(O)nc(CCNC(=O)CC[C@@H]2CCCN3CCCC[C@H]23)n1	-22.38
CNC(=O)c1cccc(CC2COCCN(Cc3ccsc3)C2)n1 (centres undefined)	152.2
COc1c(C)cnc(CN(C)C(=O)Nc2ccc3c(c2)CCO3)c1C	3.992
OCCNc1cc(N2CCN(Cc3ccccc3)C(CCO)C2)ncn1 (centres undefined)	0.1628
Cc1ccnc(NC(=O)c2ccc(C)o2)c1	-0.4749
